# Experimental data taken from PubChem BioAssay (NCI).
# Compounds without any hit were thinned out: in the full panel of roughly 83,000, 20% have a hit.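 The test compound was applied at a single concentration to cells in 96-well plates for 48 hours, and percent growth was recorded.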 Values without a mark were called inactive. Active and inactive are the calls of the source. Rule for the calls: active = growth percent below 10; inactive = the rest.
# What was measured:
# Experiment in all cases: NCI-60 one-dose screen, 48 h (100 = growth as untreated, 0 = no growth, -100 = all killed)
# Conditions in all cases: 10 µM unless noted
# [1] = tested on: SK-MEL-2 melanoma
# [2] = tested on: EKVX NSCLC
# [3] = tested on: SN12C renal
# [4] = tested on: UO-31 renal
# [5] = tested on: TK-10 renal
# [6] = tested on: ACHN renal
# [7] = tested on: CAKI-1 renal
# [8] = tested on: A498 renal
# [9] = tested on: CCRF-CEM leukemia
# [10] = tested on: MOLT-4 leukemia
SMILES,growth [1],growth [2],growth [3],growth [4],growth [5],growth [6],growth [7],growth [8],growth [9],growth [10]
c1ccc(C(CC2=NCCCN2)c2ccccc2)cc1,108%,97.2%,90.9%,76.8%,110%,104%,97.6%,111%,9.65% (active),92.7%
COc1cc2c(cc1C)NC(=O)/C2=C\c1c[nH]c2ccccc12,76.4%,74.5%,67.8%,27.6%,83.7%,61.8%,10.6%,78.5%,53.6%,24.4%
O=C(O)c1ccccc1N=Cc1ccccc1,108%,101%,110%,97.5%,103%,105%,96.3%,117%,88.5%,
CC(=O)c1ccc(Nc2nc(Cl)nc(Oc3c(Cl)cccc3Cl)n2)cc1,97.1%,77.2%,93.1%,77.8%,115%,98.3%,85.5%,69.3%,91%,77.1%
CN(C)c1ccc(C(c2ccccc2)c2ccc(N(C)C)cc2)cc1,89.1%,102%,92.6%,62.1%,122%,97.9%,93.1%,107%,99.2%,85.7%
CCCCCCCCCCCCCCCCCC1=NC(C)(C)CN1C(C)(C)CO,-69% (active),27%,11.6%,-52.9% (active),-35.1% (active),-75.6% (active),-65.2% (active),78.9%,-52.9% (active),
CCCNC(=S)N/N=C(\C)c1ccccn1,69.8%,12.1%,31.6%,-0.774% (active),47.4%,10.8%,6.68% (active),30.8%,15.9%,
CN(C)c1ccc(/C=N/Nc2nnc3n2N=C(c2ccc(Cl)cc2)CS3)cc1,97.5%,89%,95%,74.9%,92.9%,99.5%,96.8%,85.6%,86.8%,
C/C=C(\C)C(C(=O)NC1CCCCC1)N(C(=O)C1CCc2cc(F)ccc2O1)c1ccc([N+](=O)[O-])cc1 (centres undefined),99.6%,84.2%,93.4%,69.1%,89.9%,89.7%,80.2%,90.3%,97.3%,
COCCCNCC(=O)Nc1c(C)cccc1C,112%,104%,104%,88.4%,113%,102%,105%,110%,98.6%,
Oc1[nH]c2ccccc2c1/C=c1/ccc2c(c1)N=C(c1ccc(C(F)(F)F)cc1)N=2,27.9%,51.1%,63.7%,73.1%,75.5%,58.7%,32.8%,35%,8.28% (active),35.5%
COc1ccc2c(c1)CCCC21C(=O)Nc2c(Cl)cccc21 (centres undefined),43%,91%,82.6%,82.8%,95.4%,85.1%,54.9%,79.6%,60.9%,52.1%
Fc1[nH]nc2ccc([C@@H]3Nc4ccc5[nH]ncc5c4[C@H]4C5CCC(C5)[C@@H]34)cc12 (some centres undefined),33.1%,36.1%,46.1%,51.3%,42.4%,43.7%,32.6%,-12.4% (active),18%,
CCN(CC)c1ccc(C(=N)c2ccc(N(C)C)cc2)cc1,-4.95% (active),15.2%,24.8%,8.99% (active),31.4%,30.1%,-19.9% (active),-20.1% (active),21.7%,17.7%
COc1ccc(C(=O)C(CN(C)C)c2ccccc2)cc1 (centres undefined),14.6%,28.1%,31.4%,-18.7% (active),29.5%,-71.4% (active),-46.7% (active),60.2%,12.6%,
COc1ccc2[nH]cc(/C=C3\C(=O)Nc4ccccc43)c2c1,12.6%,49%,49.5%,-14.7% (active),53%,34.6%,-0.757% (active),40.5%,14%,1.26% (active)
O=C1Nc2ccccc2/C1=C/c1c[nH]c2ccccc12,99.8%,15.7%,64.5%,29.3%,110%,66.7%,42.8%,91.6%,58.9%,
COc1ccc(/C=c2\c(=O)n(-c3ccccc3)c3nn4c(n23)=NNC42CCCCC2)cc1,108%,91.8%,98.5%,63.2%,159%,90.5%,85.6%,93.4%,101%,
C#CCNC(=S)N/N=C(\C)c1ccccn1,74.3%,22.1%,13.4%,-13.9% (active),50.9%,15.7%,-13.6% (active),16.7%,13.4%,3.54% (active)
O=C(NC1CC1)c1ccc(-c2nc3ccc4[nH]ncc4c3c3c2CCCC3)cc1,2.88% (active),55.6%,48.4%,25.9%,8.68% (active),17.1%,0.658% (active),-5.47% (active),29.7%,38.8%
CCCC(CCC)NCC(O)c1cc(-c2ccc(C(F)(F)F)cc2)nc(C(F)(F)F)c1 (centres undefined),-66.1% (active),-9.08% (active),-78.5% (active),-44.9% (active),-63.8% (active),-60.1% (active),-28.1% (active),-31% (active),-7.92% (active),-30.6% (active)
COc1cc(NC(C)CCCN)c2ncccc2c1Sc1ccc(Cl)cc1 (centres undefined),102%,71.9%,64.9%,40.1%,78.6%,74.8%,50.2%,55.9%,44.7%,31.7%
COc1ccc2[nH]c(C(=O)OCc3ccc4cccc(O)c4n3)cc2c1,-20.3% (active),-78% (active),-74.8% (active),-100% (active),-89.2% (active),-98.4% (active),-97.6% (active),36.5%,4.41% (active),-11.5% (active)
Nc1nc2ccc([C@@H]3Nc4ccc5[nH]ncc5c4[C@H]4[C@H]5CCC(C5)[C@H]43)cc2s1,-1.54% (active),16.2%,11.4%,30.4%,46.3%,29.7%,29.8%,-2.86% (active),21.2%,
O=C(/C=C/c1cc([N+](=O)[O-])ccc1Cl)c1ccccc1,107%,84.6%,80.8%,70.8%,112%,91.2%,73.2%,86%,68.7%,78%
CCN(C)CCCOc1ccc(/C(=C(\C)Cc2cccc(OC)c2)c2ccc(OC(C)=O)cc2)cc1,103%,92.5%,95%,92%,95%,104%,94.9%,94.3%,96.6%,103%
